Data on 63 compounds can be found in PubChem BioAssay AID1671188 (National Center for Advancing Translational Sciences (NCATS), 2021).

The whole screen tested about 100,000 compounds, of which about 250 (0.25%) were called active. Not shown: some 7% with an inconclusive outcome. Calls follow the shape of the dose curve; as a rule, active = well fitted inhibition curve with a large enough effect; inconclusive = small, poorly fitted or top-dose-only effect; inactive = flat fitted curve, though single readings scatter. The list comes from a sample in which actives are over-represented; it also holds similar structures and randomly drawn compounds. Entries that show only a call come without a potency.
Potency is read from the fitted curve at half-maximal effect.

Alanine aminotransferase 2 (Homo sapiens), sequence (Q8TD30 whole entry, looked up): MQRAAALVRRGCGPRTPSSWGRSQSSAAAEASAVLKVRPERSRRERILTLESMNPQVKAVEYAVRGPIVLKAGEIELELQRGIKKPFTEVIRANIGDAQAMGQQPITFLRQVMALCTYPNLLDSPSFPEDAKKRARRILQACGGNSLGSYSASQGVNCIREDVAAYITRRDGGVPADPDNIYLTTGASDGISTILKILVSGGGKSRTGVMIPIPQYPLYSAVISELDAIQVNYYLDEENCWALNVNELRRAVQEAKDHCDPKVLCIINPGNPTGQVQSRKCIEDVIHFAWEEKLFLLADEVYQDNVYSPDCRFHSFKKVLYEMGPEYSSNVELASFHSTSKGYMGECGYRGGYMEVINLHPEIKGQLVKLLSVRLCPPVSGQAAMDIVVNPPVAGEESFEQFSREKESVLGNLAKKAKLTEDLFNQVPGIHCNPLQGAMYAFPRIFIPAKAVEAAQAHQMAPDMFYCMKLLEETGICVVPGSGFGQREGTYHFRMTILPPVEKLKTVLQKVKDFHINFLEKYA

This test concerns the target Alanine aminotransferase 2 (Homo sapiens) (UniProt Q8TD30). As to the kind of experiment: Primary qHTS assay for inhibitors of Glutamate pyruvate transaminase 2 (GPT2). Also: nearly all actives have a fitted effect of over 60% in size. The note with it: Recombinant GPT2, coupled pyruvate oxidase/HRP Amplex Red fluorescence; series mostly up to 57.7 µM. As to the method: Assay Provider: Zhenghe John Wang Ph.D.
Case Western Reserve University, Cleveland OH
Glutamate pyruvate transaminase 2 (GPT2) catalyzes the reversible transamination of glutamate and pyruvate to provide a-ketoglutarate and alanine. We have optimized an assay for GPT2 enzymatic activity that couples pyruvate formation to detection of fluorescence using an established pyruvate oxidase/horseradish peroxidase / Amplex Red system.
Screening conditions were 250uM a-KG, 2mM L-alanine, and 10ng/uL GPT2 in […] of solution; 10uL of Amplex reaction mix (outlined below) were added so that final concentrations of Amplex reagents in 50uL were 0.2mM ThPP, 0.2U/mL PO and HRP, and 50uM Amplex.
NOTE: The volume of GPT2 in the system depends on the activity of it. The activity is different every batch. You need to test the activity before the assay. For full plate assay with automation, plate 20uL of GPT2 buffer to pin into, then add 10uL of GPT2 dilution followed immediately by 10uL of substrate dilution. 2 Columns of the plate were devoted to GPT2 buffer ([…] PH7.5, 0.0001% Tween) + 50uM AOA (known GPT2 inhibitor) to serve as a positive control. Complete the assay as normal. Amplex-red buffer: […] PH7.5, 1 mM EDTA, 1 mM MgCl2.
1. Combine a-KG and L-alanine at desired concentrations and incubate for at least 10 minutes at 37C. Stocks of L-alanine and a-KG are diluted in distilled water. However, the stocks were diluted in GPT2 buffer for the assay.
2. Prepare GPT2 dilution at the desired concentration in GPT2 buffer.
3. Plate 40uL of GPT2 dilution with 40uL of substrate dilution and let incubate for 30 minutes at room temperature.
4. Add 20uL of Amplex reaction mix prepared as follows: 1.5uL 200U/mL Horseradish Peroxidase, 200mM Thiamine Pyrophosphate, 200U/mL Pyruvate Oxidase; 7.5uL 10mM Amplex Red; 288uL Amplex Buffer.
5. Incubate for 30 minutes at room temperature in the dark, then image using AM_Amplex_Fluorescence on plate reader nearest the window.
Turning to `Cc1noc(C)c1[S+](=O)([O-])NC1CCN(Cc2ccc(-c3ccsc3)cc2)C1` (stereo not drawn), the Potency result is “inactive”.

As to `O=C(NCC(F)(F)F)c1nc2cccnc2n(CCc2ccccc2)c1=O`, the Potency entry is “inactive”.

For `O=C(CCc1nnn2c1CN(C(=O)NCc1ccc(F)cc1)CC2)N1CCOCC1`, the Potency entry is “inactive”.

In the case of `CN(C)C(=O)CCc1ccc2c(c1)CN(Cc1cn[nH]c1-c1ccc(F)cc1)CCO2`, the Potency entry was “inactive”.

With `O=C1NCCCCCCN(C(=O)c2cccs2)[C@H]2C[C@H](c3nc(Cc4ccccc4)no3)C[C@@H]12`, the Potency entry was “inactive”.

Regarding `CCc1cccc2c(C(CC(=O)NCC(C)C)c3ccccc3OC)c[nH]c12` (stereo not drawn), the Potency result is “inactive”.

Turning to `CCCN(C)c1nccnc1OC1CCN(C(=O)c2ccnn2C)C1` (stereo not drawn), the Potency entry was “inactive”.

On to `C=CCNC(=O)C1N(C(C)C)C(=O)C12CCCC2` (stereo not drawn), for which the Potency result was “inactive”.

In the case of `CN(Cc1ccsc1)Cc1nc(C(c2ccccc2)c2ccccc2)no1`, the Potency result is “inactive”.

Regarding `CN(CC1CCOCC1)C(=O)Nc1ccc(Cl)cc1`, the Potency entry was “inactive”.

As to `O=C(c1cncc(Br)c1)N1CCC(Cc2nc(C3CCOCC3)no2)CC1`, the Potency result was “inactive”.

Consider `O=C(C1CC=CCC1)N1CC(c2noc(C3CCCN3CC3CC3)n2)C1` (stereo not drawn), for which the Potency result is “inactive”.

Take `CN1CCOC[C@H]2CCN(C(=O)c3ccsc3)C[C@H]21`: the Potency result is “inactive”.

`COc1cccc(-c2ccc(C(=O)N3CCC(NC(=O)Cc4ccc(F)cc4)CC3)cc2)c1`: the Potency entry is “inactive”.

As for `O=C(NCc1ccc(Cl)nc1)c1c[nH]c2cccnc12`, the Potency entry was “inactive”.

In the case of `CC(=O)N1CC2(CCN(Cc3cccnc3)CC2)Cc2ccccc21`, the Potency entry was “inactive”.

Consider `Cn1cc(CN2CCOC[C@H]2c2ncc(-c3cccc(F)c3)[nH]2)c2ccccc21`, for which the Potency entry is “inactive”.

As to `Cc1noc(C)c1S(=O)(=O)N1CCC(c2noc(-c3ccncc3)n2)C1` (stereo not drawn), the Potency entry is “inactive”.

`O=C1CC(c2noc(-c3cc(Cl)ccc3F)n2)CN1c1ccc(F)cc1` (stereo not drawn): the Potency result is “inactive”.

For the compound `COCC(=O)N1CCC(N2C[C@H](OC)[C@@H]2c2ccncc2)CC1`, the Potency entry is “inactive”.

In the case of `Cc1cc(C)cc(C(=O)NC2CCN(c3cnn(C)c(=O)c3)CC2)c1`, the Potency result was “inactive”.

For the compound `CC[C@@H]1Cc2cc(O)ccc2C2=C1c1ccc(O)cc1C[C@H]2CC`, the Potency is 11.2 µM (active).

For `CC(C)Cn1c(=O)c(C(=O)N2CCN([S+](=O)([O-])c3cccc(C(F)(F)F)c3)CC2)nc2cccnc21`, the Potency result is “inactive”.

In the case of `Cc1ccc(C)c(CN2C(=O)NC3(CCCN(C(=O)c4ccc(C)c(F)c4)C3)C2=O)c1` (stereo not drawn), the Potency entry was “inactive”.

`Cc1ccc(C(=O)N2CC(n3c(C)cnc3-c3ccccc3)C2)cn1`: the Potency entry is “inactive”.

On to `CN(CC1CCOCC1)C(=O)c1ccccc1`, for which the Potency entry was “inactive”.

As for `O=C(NCCc1ccccc1F)c1cn2cc(-c3cccc(C(F)(F)F)c3)sc2n1`, the Potency entry is “inactive”.

`COc1cccc(CN(C)C2CCc3nn(C)c(=O)n3CC2)n1` (stereo not drawn): the Potency result is “inactive”.

For `Cc1ccc(Nc2ccnc(N3CCC(C(=O)Nc4ccccc4F)CC3)n2)cc1`, the Potency entry is “inactive”.

On to `O=C(c1ccc(C(F)(F)F)s1)N1CCCN(c2nnc3ccccn23)CC1`, for which the Potency result is “inactive”.

Take `C#CCN(Cc1nc(-c2cc(OC)ccc2F)oc1C)C1CCCCC1`: the Potency result was “inactive”.

For the compound `O=[S+]([O-])(c1cccs1)N1CCN(c2nccc(Nc3ccccc3F)n2)CC1`, the Potency entry is “inactive”.

As for `COc1ccc(-n2cccn2)c(CN2CCC3(CCNC(=O)CC3)CC2)c1`, the Potency result was “inactive”.

Take `CC(C)(O)CCc1cccc(C(=O)NC2CCN(c3ncccc3C#N)CC2)c1`: the Potency result is “inactive”.

As for `COc1ccc(C(=O)N(C)Cc2ccc(F)cc2)cc1`, the Potency result is “inactive”.

In the case of `COc1ccccc1OC(C)(C)C(=O)N1CC(C)(C)[C@@](C)(O)C1`, the Potency entry was “inactive”.

As to `CC(C)NC(=O)N1Cc2[nH]cnc2C[C@H]1c1nc(-c2ccc3c(c2)OCO3)no1`, the Potency entry was “inactive”.

`CO[C@@H]1COCC[C@H]1NC(=O)c1cn(CCN2CCNCC2)nn1`: the Potency result is “inactive”.

Consider `CCc1cccc2c(C(CC(=O)NCC(C)C)c3cccc(OC)c3)c[nH]c12` (stereo not drawn), for which the Potency entry is “inactive”.

Regarding `CN1C[C@@H](C(=O)Nc2ccccc2)[C@H](C2CCNCC2)C1`, the Potency entry is “inactive”.

On to `COc1cccc(NC(=O)O[C@@H]2CO[C@H]3[C@@H]2OC[C@@H]3Nc2nccc(-c3cccs3)n2)c1`, for which the Potency result is “inactive”.

Regarding `O=C(NC1CCN(C(=O)c2ccc(-c3cncnc3)cc2)CC1)c1ccccn1`, the Potency entry is “inactive”.

Take `COc1cc2c(cc1OC)C(CNC(=O)c1cccc(Cl)c1)N(C(=O)Nc1ccccc1)CC2` (stereo not drawn): the Potency entry is “inactive”.

As to `COc1ccc(C(=O)N2CCCC(CO)CCNC(=O)CC2)c(OC)n1` (stereo not drawn), the Potency result is “inactive”.

For `Cc1noc(C)c1CCCNC(=O)c1ccc(N(C)C2CCOC2)nc1` (stereo not drawn), the Potency entry was “inactive”.

On to `Cc1ccccc1-c1cn(C)c(=O)n2cc(CNc3ccccc3)nc12`, for which the Potency result is “inactive”.

Consider `O=S(=O)(c1ccc(F)cc1)N1CCCC(Cc2noc(-c3ccccc3)n2)C1` (stereo not drawn), for which the Potency entry is “inactive”.

For `O=C(C1CCCN(Cc2cccc(-c3ccc(F)cc3F)c2)C1)N1CCCCC1` (stereo not drawn), the Potency result was “inactive”.

For `COc1cc2c(cc1CN1C[C@H]3CC[C@@H]1CN(C(=O)c1cnccn1)C3)CCC2`, the Potency result was “inactive”.

For `O=C(C1CCC1)N1CCC(n2cnnc2C2CC2)CC1`, the Potency entry is “inactive”.

For `Cc1ccc(S(=O)(=O)N2CCCC(CCC(=O)NC3CCCCC3)C2)cc1` (stereo not drawn), the Potency entry is “inactive”.

Take `CN(C)[C@H]1CCCCN(CC2CCC(N)CC2)C1` (stereo partly drawn): the Potency result is “inactive”.

With `O=C(NCc1ccc(Cl)nc1)c1ccn2cncc2c1`, the Potency entry was “inactive”.

As to `O=C(N1CCC(Cc2nc(-c3ccccc3)n[nH]2)C1)C1(c2ccccc2)CC1` (stereo not drawn), the Potency entry was “inactive”.

Consider `CCC(C)(C)C(=O)N1CC(c2nnc(-c3ccncc3)o2)C2(CCOCC2)C1` (stereo not drawn), for which the Potency result is “inactive”.

For `CC1=C(C(=O)OC(C)(C)C)C(c2ccccc2F)N2C(CC(=O)N3CCCC3)=CSC2=N1` (stereo not drawn), the Potency entry is “inactive”.

`CC(=O)N[C@H]1CN(c2cncc(C(=O)N3CCCC3)n2)C[C@@H]1C1CC1`: the Potency entry is “inactive”.

Consider `COCCN1C(=O)CCC2(CNC(=O)c3ccncc3)CCC=C12` (stereo not drawn), for which the Potency entry was “inactive”.

`CC(C)c1ccc(CNC(=O)CN2CCCc3nc(C4CC4)ncc3C2=O)cc1`: the Potency entry was “inactive”.

Take `COCCN1CC(CO)C2(CCN(Cc3cnn(C(C)C)c3)CC2)C1` (stereo not drawn): the Potency entry is “inactive”.

As to `Cc1ccc(C(=O)N2CCCC(c3nc(-c4ccccc4)no3)CCNC(=O)CC2)cn1` (stereo not drawn), the Potency entry is “inactive”.

Take `O=C(Nc1ccccc1)N1CCCC(C(=O)N2CCCC(c3nc4ncccc4[nH]3)C2)C1` (stereo not drawn): the Potency entry is “inactive”.

As for `O=C1NC(C(=O)NCc2ccccn2)Cn2cccc21` (stereo not drawn), the Potency entry is “inactive”.
